Measured values reported in ChEMBL document CHEMBL4513216, “Probing the Open Global Health Chemical Diversity Library for Multistage-Active Starting Points for Next-Generation Antimalarials” (ACS Infect Dis, 2020).
Among all 65,000 compounds or so, about 2,100 (3.2%) showed an effect of 50% or more. The median lay at about -52%. The sample as a whole holds a higher share of strong results than the screen did.

What follows are compounds tested on Plasmodium falciparum (assay: Screen against P. falciparum Asexual Blood Stage (ABS), at 5uM). Settings: tested at 5 uM.
Assay type: functional, Dd2

| SMILES | INHIBITION |
| --- | --- |
| O=C(N1CCOCC1)[C@@]12CCO[C@@H]1CCN(Cc1cccc(F)c1)C2 | -26.7% |
| CC(NC(=O)NC1CCN(Cc2ccncc2)CC1)c1ccc(F)cc1 (centres undefined) | -35.2% |
| Cc1nc(C)n(CC2CCCN2Cc2nc(N)c3ccccc3n2)n1 (centres undefined) | -98.4% |
| FC(F)(F)c1cccc(C2(CNCc3ccncc3)CCOCC2)c1 | 51% |
| O=C(CC1CC1)NCc1cn2c(n1)CN(Cc1cccc(F)c1)CC2 | -52% |
| CNC(=O)c1cn2cc(-c3ccccc3Cl)n(CC3CC3)c(=O)c2n1 | 54.7% |
| CC(C(=O)N1CCc2sccc2C1)N1CCC(N2CCCC2)CC1 (centres undefined) | 53% |
| Cc1csc(N2CCN(C3CCc4ccccc4C3)CC2)n1 (centres undefined) | -22.1% |
| O=C(NCCN1CCCC1)C1(c2ccc(Cl)cc2)CCOCC1 | 63.7% |
| CC(C)(C(=O)NCC(N)=O)c1ccccc1F | -60.2% |
| Cc1ccc(C(CNCc2ccc(C#N)cc2)N2CCOCC2)s1 (centres undefined) | 52.3% |
| N#Cc1cc(C#N)c(SCC(=O)NCc2ccc(F)cc2)nc1N | -74.4% |
| O=C(C[C@@H]1COC[C@H]2CN(C3CCCC3)C[C@@H]12)N1CCCCO1 | -31.2% |
| CCOCCN1CCN(Cc2cccc(C(=O)N(C)C)c2)CC1 | -117% |
| CC(C)N1[C@H](Cn2cccn2)C[C@@H]2CN(Cc3ccoc3)CC[C@@H]21 | 40.6% |
| CCc1ccc(CN2CCC(CNS(=O)(=O)C3CC3)C2)nc1 (centres undefined) | 19.1% |
| Cc1ccc(S(=O)(=O)N2CCC(O)(CN(C)C)C2)cc1 (centres undefined) | 52% |
| c1ccc(-c2cnn3cc(CN4CCC5(CCO5)CC4)cnc23)cc1 | -302% |
| c1cnc(N2CCC3(CCN(CC4CCOC4)CC3)C2)nc1 (centres undefined) | -14.7% |
| Cc1cccnc1CC(C)Nc1nc(N)nc2c1CCNC2 (centres undefined) | -92% |
| CCn1nc(C)c2nc(C(C)C)nc(NCCc3ccc(O)cc3)c21 | -3.69% |
| COCc1nc(C(=O)N2CCCC2Cn2cc(C)cn2)cs1 (centres undefined) | -179% |
| CN(C)Cc1csc(-c2nccn2Cc2ccsc2)c1 | 17.1% |
| Cc1cc(-c2cnc(NC3CCCCC3)nc2-c2ccco2)on1 | -49.1% |
| CN(C)C(=O)CC1CC2(CCN(Cc3ccsc3)CC2)c2ccccc21 (centres undefined) | 14.2% |
| CC(C)CC(C)NC1CCN(c2cccc(-c3cscn3)c2)CC1 (centres undefined) | 51.8% |

| SMILES | INHIBITION |
| --- | --- |
| COc1ccc2c(c1)CC(C1CCOCC1)N(C(=O)c1cnccn1)C2 (centres undefined) | -108% |
| O=C(C1NCCc2[nH]cnc21)N1CCC2(C=Cc3ccccc32)CC1 (centres undefined) | -16.1% |
| CCCS(=O)(=O)N1C[C@H]2CC[C@@H](C1)N(Cc1cscn1)C2=O | -60% |
| CC1c2ccsc2CCN1Cc1cc2c(cc1O)OCO2 (centres undefined) | 27.2% |
| CC(C)c1cccc(S(=O)(=O)NCCCN2CCC(O)CC2)c1 | 34.2% |
| Cc1cnc2n(c1=O)C(CC(=O)NCc1ccc(Cl)cc1)CS2 (centres undefined) | -30.4% |
| CN(C)C1CCC2(CCN(Cc3cccnc3)CC2)c2ccccc21 (centres undefined) | 31.3% |
| NC(=O)C1(CCCc2ccccn2)CCCN(Cc2ccncc2)C1 (centres undefined) | -123% |
| CNCC(=O)N1CCCC1c1cncc(Oc2ccc(F)cc2)n1 (centres undefined) | 69.8% |
| Cc1ccc(CN2C[C@@H]3COC[C@]3(COc3ccc(C#N)cn3)C2)o1 | -45.3% |
| CCN(C(C)=O)c1nc(CN2CCCCC2Cn2cncn2)cs1 (centres undefined) | 9.81% |
| Cc1ccc(CN2CCCC3(COCCN(Cc4c[nH]nn4)C3)C2)s1 (centres undefined) | 37.3% |
| CC(=O)N(Cc1noc(C)n1)C1CCN(Cc2cnc(C)s2)C1 (centres undefined) | -55.6% |
| Cc1nc(C)n(CC2CCCN2Cc2nc3ccccc3nc2C)n1 (centres undefined) | 31.2% |
| Cc1cc(S(=O)(=O)N2CCC(S(C)(=O)=O)C2)ccc1F (centres undefined) | -22.2% |
| O=C(c1c[nH]cn1)N1CCC(F)(F)C2(CCN(c3cnccn3)C2)C1 (centres undefined) | -94.9% |
| O=C(NCCc1ccc(F)cc1)C1CN(C(=O)Cn2cncn2)C1 | -29.6% |
| CO[C@H]1CN(C(=O)c2cn3cc(C)ccc3n2)CC[C@@]12CCCO2 | -142% |
| CCCn1ccnc1CN1CCC(O)(CN2CCCCC2)C1 (centres undefined) | 18.6% |
| Cc1occc1C(=O)N1C[C@@H]2CCCO[C@@H]2[C@H](NC(=O)CC2CC2)C1 | -27.2% |
| O=S(=O)(c1ccccc1F)N1CCCC(c2nccs2)C1 (centres undefined) | -129% |
| CC(C)(C)c1ccc(-n2ncc3c2CCCC3N)cc1 (centres undefined) | 31.8% |
| CN1CCC(CCc2ccnc(NC(=O)c3ccccn3)c2)CC1 | -102% |
| COc1ccc(Oc2cncc(C3CCCN3C(C)=O)n2)cc1 (centres undefined) | -40.9% |
| CN(C)CC1(O)CCN(S(=O)(=O)c2ccc(F)c(F)c2)C1 (centres undefined) | 20.7% |
| Cc1cc(NC(=O)NCc2cccnc2OC2CCCC2)n(C)n1 | -37% |

| SMILES | INHIBITION |
| --- | --- |
| Cc1ccc(C(=O)NCCCNc2ccc(C(F)(F)F)cn2)cc1 | 35.4% |
| Nc1nc2c(c(NC(Cn3cccn3)c3ccccc3)n1)CCNCC2 (centres undefined) | -40.8% |
| COCCOCC1(CNCc2cccc(OC)c2)C[C@@H](O)[C@@H](O)C1 (some centres undefined) | -11.2% |
| CC(NC(=O)N1CCN(c2cccs2)CC1)c1ccc(C#N)cc1 (centres undefined) | 63.2% |
| Cc1c(Cl)c(CN2CCCC2Cn2cncn2)nc2ccccc12 (centres undefined) | 16.2% |
| CC(C)(C)c1nc(CN2CCCN(Cc3cccs3)CC2)no1 | 30.6% |
| CCN1CCn2c(C)cnc2C12CCN(C(=O)N(C)C)CC2 | 53% |
| CN1CCCN(C(=O)NCc2ccccc2Cn2cncn2)CC1 | -93.1% |
| O=C(C1CC1)N1CCC2(COCc3cnc(N4CCOCC4)nc32)C1 (centres undefined) | -76.2% |
| Cc1ccc(CN(Cc2ccccn2)C(=O)[C@H]2CC[C@@H](N)C2)s1 | -57.1% |
| COCc1nc2ncc3c(=O)n(-c4ccccc4OC)ccc3n2n1 | -152% |
| Cc1cc(CN2CCC3(CC2)CC(Nc2ncccn2)CO3)nn1C (centres undefined) | -8.44% |
| CC(C)n1ccnc1CN1CCCN(C(=O)c2cc(Cl)c[nH]2)CC1 | 39% |
| O=C(c1cccs1)N1CCCC2(COCCN(c3cccnc3)C2)C1 (centres undefined) | 4.74% |
| Cc1cc(C)n(CC2CN(CCOc3ccc(C#N)cc3)CCO2)n1 (centres undefined) | -114% |
| O=C1CC(CNc2cncc(Br)c2)c2ccccc2N1 (centres undefined) | 12.2% |
| CCN(Cc1noc(CC(C)C)n1)Cc1cc2ccc(F)cc2[nH]c1=O | -109% |
| Cc1cc(CNc2cccc(Cl)c2C)no1 | 54.3% |
| CC(C)[C@@H]1CN(Cc2ccsc2)C[C@H]1NS(=O)(=O)N(C)C | 66.3% |
| O=C(Cc1ccccc1)C1CCCN(Cc2cncn2C2CCCC2)C1 (centres undefined) | 57.8% |
| Cc1cnn(C2CCCN(C(=O)c3cccc(Cn4ccnc4)c3)C2)c1 (centres undefined) | -112% |
| COCc1ccc(C(=O)N2CCC(c3cc4nccnc4[nH]3)CC2)cc1 | -69.8% |
| CC(CN1CCCC1=O)NC(=O)Nc1ccccc1Cn1cccn1 (centres undefined) | -4.06% |
| Cc1cccc(CN2CCc3nnc(CN4CCCC4=O)n3CC2)n1 | -48.8% |
| CCOCC1CCN(C(=O)Nc2ccc3c(c2)CCCO3)C1 (centres undefined) | -50.7% |
| CCc1nnc(Nc2cccc(C3CCN(C)CC3)n2)s1 | 6.83% |

| SMILES | INHIBITION |
| --- | --- |
| O=C(O)c1ccccc1-n1cnc(CN2CCc3ccccc32)c1 | -68.5% |
| O=C(CCCNCc1ccc(Cl)c2cccnc12)NC1CC1 | 11.3% |
| CN(CC(=O)Nc1cnn(-c2ccccc2S(C)(=O)=O)c1)C1CC1 | -85.55% |
| COCCNC(=O)Nc1cccc2c1CCN(S(C)(=O)=O)C2 | -3.2% |
| CCC[C@H]1CN(S(=O)(=O)c2cc(C)ccc2F)C[C@@H]1N | 52.5% |
| CCOC(=O)Cc1n[nH]c(-c2cncc(Br)c2)n1 | -109% |
| CCN1CCN(c2ccc(F)cc2C(C)NCc2noc(C)n2)CC1 (centres undefined) | 53.9% |
| CCOCC(=O)N1C[C@@H]2CC[C@H](Oc3ccccc3)[C@@H]2C1 | -68.1% |
| Cc1n[nH]c(C)c1C1COCCN1c1ncnc2sccc12 (centres undefined) | -34.7% |
| COCCN1CCC2(CC1)CC(NC(=O)CN(C)C)c1ccccc1O2 (centres undefined) | 67.7% |
| CC(C)c1noc(CN2CCC(c3nc4cc(Cl)ccc4o3)CC2)n1 | -72.4% |
| COc1cccc(CN2C[C@@H]3COC[C@]3(COCc3ccccn3)C2)c1 | 61% |
| Cn1ncc2c1NC(=O)CC2c1ccccc1Br (centres undefined) | -46.4% |
| Cc1ccc(-c2nnc(CN3CC(n4cc(C)cn4)C3)o2)cc1 | -29.5% |
| CC(C)c1cc(NC(=O)c2ccc(C(=O)NC(C)(C)C)cc2)[nH]n1 | 64% |
| COc1ccc(CN2CCC3(CC2)CN(c2ccccn2)CCO3)cc1 | 62.3% |
| c1ccc(-c2cc(CNCCN3CCCC3)c3nnnn3c2)cc1 | -1.88% |
| Cn1ncc2c1CCCC2NCc1cccc2c1OCCCO2 (centres undefined) | -48.9% |
| CSc1ccc(C(CNC(=O)C2CC2)N2CCc3sccc3C2)cc1 (centres undefined) | 20.6% |
| O=c1[nH]c(N2CC(O)C2)nc2c1cnn2-c1ccccc1 | -202% |
| Cc1nn(CCO)c(C)c1CNC1CCOc2ccccc21 (centres undefined) | -36% |
| CCOCC1CN(C(=O)C2=CCCC2)Cc2cnn(C)c21 (centres undefined) | -16.8% |
| CN(C)C(=O)CC1CC2(CCN(Cc3ccco3)CC2)c2ccccc21 (centres undefined) | 24.7% |
| CCc1ccc(C(C)NC(=O)CN(C)Cc2ccc(C)o2)cc1 (centres undefined) | 13.3% |
| Cn1cc([C@@H]2CN(S(=O)(=O)c3ccccc3F)C[C@H]2N)c2ccncc21 | 63.4% |
| CN(Cc1ccncc1)CC1CCCN(CCc2ccc(Cl)cc2)C1 (centres undefined) | -23.8% |
